Experimental data: ChEMBL document CHEMBL1157539, “Thousands of chemical starting points for antimalarial lead identification” (Nature, 2010)

System: Plasmodium falciparum
Assay: GSK_TCMDC: Inhibition of Plasmodium falciparum 3D7 in whole red blood cells, using parasite LDH activity as an index of growth. Test compounds present at 2uM
Type: functional

Compound | Inhibition [%]
C=CCN(C(=O)c1ccc(Cl)c([N+](=O)[O-])c1)c1nc(-c2ccccc2)cs1 | 100
N=C(N)CCN(Cc1ccccc1)c1ccc(Cl)cc1 | 98
O=C(Nc1cccc(-c2csc(-c3nc4ccccc4[nH]3)c2)c1)c1cc(=O)c2ccccc2[nH]1 | 98
O=C(Nc1ccc(Cn2ncc(N3CCCNCC3)c(Cl)c2=O)cc1)Nc1ccc(C(F)(F)F)cc1.O=C(O)C(F)(F)F | 90
O=C(Nc1cc(F)cc(F)c1)N[C@H]1CCN(CCCCCNC(=O)C2CC2c2ccc(Cl)c(Cl)c2)C1 (stereo partly specified) | 88
COc1cccc(C2C(C(=O)Nc3ccccc3)=C(C)N=c3sc(=Cc4ccc(O)cc4)c(=O)n32)c1 (stereo unspecified) | 97
O=C(Nc1cccc(CN2CCCN(Cc3ccsc3)CC2)c1)c1ccc(-c2ccccc2)cc1.O=C(O)C(F)(F)F | 90
c1ccc(-c2csc(Nc3nc4cc5c(cc4s3)OCO5)n2)nc1 | 81
Cn1nc(-c2ccc(NC(=O)Nc3cc(C(F)(F)F)ccc3F)c(F)c2)c2cnc(NCCCN3CCOCC3)nc21.O=C(O)C(F)(F)F | 100
CCc1cn(CCOC)c2ccc(C(=O)N[C@@H](Cc3ccccc3)[C@H](O)CNC(C)(C)CCCC(C)C)cc12.O=CO | 98
Cc1cc(C)cc(OCC(O)CN(Cc2cc(Cl)cc(Cl)c2)C(=O)Nc2ccc([N+](=O)[O-])cc2)c1 (stereo unspecified) | 95
COc1ccc(NC(=O)C2c3ccccc3C(=O)N(C3CCCC3)C2c2cccs2)cc1 (stereo unspecified) | 93
O=C(Nc1ccc(Cl)c(C(F)(F)F)c1)N[C@H]1CCN(CCCCCNC(=O)C2CC2c2ccc(Cl)c(Cl)c2)C1 (stereo partly specified) | 94
O=C(NCC1CCC1)c1cnc(Nc2cccc(Cl)c2)nc1N1CCC1 | 98
COc1cc(NCCCCNc2ccc(Cl)c(Cl)c2)nc2ccccc12 | 100
Fc1ccccc1C=NN=c1cc[nH]c2ccccc12 | 94
N#Cc1ccc(NC(=O)NC2CCN(CCCCCNC(=O)/C=C/c3ccc(Cl)c(Cl)c3)CC2)cc1 | 98
Cc1nc(C)c(CC(=O)Nc2ccc(-c3cccc(-c4nc5cc(C(F)(F)F)ccc5[nH]4)c3)cc2)s1 | 86

Compound | Inhibition [%]
COc1ccc2nc(C)cc(NCc3ccc4ccccc4c3)c2c1.Cl | 100
CCN(CC)CCN(CCCc1ccc(-c2ccc(C(F)(F)F)cc2)cc1)C(=O)Cn1c(CCc2cccc(F)c2F)nc(=O)c2c1CCC2.O=C(O)C(O)C(O)C(=O)O | 92
Cc1cc(N(C)C)nc(Nc2ccc(NC(=O)c3ccccc3F)cc2)n1 | 89
N#Cc1ccc(-c2ccc(OCC(O)CN3CCCN(C(=O)C(c4ccc5c(c4)OCO5)N4CCN(C/C=C/c5ccccc5)CC4)CC3)cc2)cc1 (stereo unspecified) | 99
Cc1c(S(=O)(=O)Nc2ccc3ccn(CCN(C)C)c3c2)sc2ccc(Cl)cc12.Cl | 98
O=C(Nc1ccc2[nH]c(-c3ccc4nc(NC(=O)C5CCCCC5)sc4c3)nc2c1)C1CCCCC1 | 100
COc1ccc2c(c1C1CCN(CCCCNC(=O)c3ccc(NC(=O)c4ccc(Cl)cc4)cc3)CC1)CCCC2 | 100
COc1cc(C(=O)N2CCN(C(C)C)CC2)ccc1CN(C)CCCN1CCN(c2cccc(Cl)c2Cl)CC1.Cl | 100
CCn1c2ccccc2c2cc(Cc3cnc(N)nc3N)ccc21.Cl | 94
CN(C)CCN(C)Cc1cccc(-c2ccc3c(Nc4ccc(F)cc4Cl)ccnc3c2)c1 | 100
Cc1n[nH]c2ccc(-c3cc(OC[C@@H](N)Cc4ccccc4)cnc3-c3cc4ccccc4s3)cc12.O=C(O)C(F)(F)F | 99
Clc1ccc(CNc2nc(NCCc3c[nH]cn3)nc(NC3CCCCC3)n2)cc1 | 100
COc1ccc(C(=O)N2CCC3(CC2)C(=O)N(CC(=O)NCC2CCCCC2)CN3c2ccccc2)cc1 | 100
OCCN1CCN(c2nc(Nc3cccc(F)c3)c3cnn(-c4ccccc4)c3n2)CC1 | 100
Br.CC1(C)NC(N)=NC(=N)N1OCCCOc1cccc2ccccc12 | 95
Cl.Nc1c2c(nc3ccc(NC(=O)CCCc4ccccc4)cc13)CCCC2 | 100
CCN(CC)S(=O)(=O)c1ccc(C=CC(=O)Nc2cc(Cl)ccc2N2CCOCC2)cc1 | 90
O=C(N[C@@H](CC1CCCCC1)C(=O)NCCN1CCCCC1)c1ccc(O)c(-c2ccc(Cl)c(Cl)c2)c1 | 97
